Measurements from PubChem BioAssay (Tox21).
Calls of active or inactive are those of the source. The call rests on the fitted dose curve; in most records, active means well fitted activation curve with a large enough effect in the repeat runs; inconclusive means weak or mixed curves; inactive means flat fitted curve, though single readings scatter.

experiment: A CellTox Green Cytotoxicity Assay to monitor cytotoxicity in HepG2 cells - 0 hour (AID 1224882); conditions: CellTox Green fluorescence; series mostly up to 76.8 µM; further: nearly all actives have a fitted effect of over 35% in size
Description: National Center for Advancing Translational Sciences [NCATS]
NIH Chemical Genomics Center [NCGC]
U.S. Environmental Protection Agency [EPA]
National Institutes of Environmental Health Sciences [NIEHS]
National Toxicology Program [NTP]
Cell-based models are critical for drug discovery. Determining the natural cytotoxic effects resulting from test compounds is an essential research activity. A CellTox Green Cytotoxicity Assay to monitor cytotoxicity in real time of continues cell culture during 40 hours of the compound treatment was used to screen Tox21 10K library compounds in HepG2 cells. CellTox Green Cytotoxicity Assay is a nonlytic, homogeneous, biofluorescent method to measure cytotoxicity in cell culture after experimental manipulation. The assay system uses a proprietary asymmetric cyanine dye that is excluded from viable cells but preferentially stains the dead cell's DNA. […] Viable cells produce no appreciable increases in fluorescence. Therefore, the fluorescence signal produced by the binding interaction with dead cell DNA is proportional to cytotoxicity.
The mixture of HepG2 cell suspension and reagents were dispensed at 600cells/6 ul/well in 1536-well tissue culture treated black solid bottom plates using a Multidrop dispenser. After the assay plates were incubated at a 37 C/5% CO2 incubator for 5 hours, 23 nL of compounds dissolved in DMSO, positive and negative controls was transferred to the assay plate by a pintool work station. The plates were incubated at 37 C for 40 hours. The fluorescence intensity were measured at 0h, 8h, 16h, 24h, 32h and 40h time points using ViewLux plate reader during compound treatment.

Row | Compound | outcome
1 | C#C[C@]1(O)C=C[C@H]2[C@@H]3CCC4=CC(=O)CC[C@@H]4[C@H]3CC[C@@]21CC | inactive
2 | CC(N)=S | inactive
3 | C[C@]12CC[C@H]3[C@@H](CC=C4C[C@@H](O)CC[C@@]43C)[C@@H]1CC[C@@H]2O | inactive
4 | COC(=O)c1ccccc1S(=O)(=O)NC(=O)Nc1nc(C)cc(C)n1 | inactive
5 | CS(=O)(=O)c1cc(C(F)(F)F)ccc1C(=O)c1cnoc1C1CC1 | inactive
6 | CC(C)CP(=S)(S)CC(C)C | inactive
7 | CCN(CC)c1nc(C)cc(OP(=S)(OC)OC)n1 | inactive
8 | COc1cc(OC)nc(Oc2cccc(Oc3nc(OC)cc(OC)n3)c2C(=O)O)n1 | inactive
9 | Cc1nnc2n1-c1sc(CCC(=O)N3CCOCC3)cc1C(c1ccccc1Cl)=NC2 | inactive
10 | N#Cc1c(Cl)cccc1Cl | inactive
11 | CC(=O)CCc1ccc2c(c1)OCO2 | inactive
12 | O=[N+]([O-])c1cccc(O)c1 | inactive
13 | N#CCNCC#N | inactive
14 | COP(=S)(OC)Oc1ccc(S(N)(=O)=O)cc1 | inactive
15 | O=C(Cc1ccccc1)OCc1ccccc1 | inactive
16 | Nc1c(Br)cc([N+](=O)[O-])cc1[N+](=O)[O-] | inactive
17 | COC(=O)C(C)Oc1ccc(Oc2ccc(Cl)cc2Cl)cc1 (stereo not given) | inactive
18 | CC(C)(C)NCC(O)c1cc(Cl)c(N)c(Cl)c1 (stereo not given) | inactive
19 | CN1CCN(C(=O)O[C@H]2c3nccnc3C(=O)N2c2ccc(Cl)cn2)CC1 | inactive
20 | COc1ccc2c(c1OC)CN1CCc3cc4c(cc3C1C2)OCO4 (stereo not given) | inactive

Row | Compound | outcome
21 | CCC/C(=N\OCC)C1=C(O)CC(CC(C)SCC)CC1=O (stereo not given) | inactive
22 | CCOc1nc(C(Cl)(Cl)Cl)ns1 | inactive
23 | COP(N)(=S)Oc1ccccc1C(=O)OC(C)C (stereo not given) | inactive
24 | O=C(NCO)NCO | inactive
25 | CNC(=O)Oc1ccccc1C1OCCO1 | inactive
26 | C1CCC(C2CCCCC2)CC1 | inactive
27 | COc1cc(OC)nc(NC(=O)NS(=O)(=O)c2ncccc2C(=O)N(C)C)n1 | inactive
28 | CCCSP(=O)(OCC)Oc1ccc(Br)cc1Cl (stereo not given) | inactive
29 | O=NN1CCN(N=O)CC1 | inactive
30 | O=C(Nc1ccccc1)N(Cc1ccc(Cl)cc1)C1CCCC1 | inactive
31 | N#CC(CCc1ccc(Cl)cc1)(Cn1cncn1)c1ccccc1 (stereo not given) | inactive
32 | NC(=O)O | inactive
33 | CCCCc1c(C)nc(NCC)[nH]c1=O | inactive
34 | CC1=C(C(=O)Nc2ccccc2)S(=O)(=O)CCO1 | inactive
35 | CCN(CC)C(C)C(=O)c1ccccc1 (stereo not given) | inactive
36 | C[C@]1(O)CC[C@H]2[C@@H]3CCC4=CC(=O)CC[C@]4(C)[C@@]3(F)[C@@H](O)C[C@@]21C | inactive
37 | COc1cc(OC)nc(Sc2cccc(Cl)c2C(=O)O)n1 | inactive
38 | COc1cc(C[C@@H](C)N)c(OC)cc1C | inactive
39 | CNC(=O)Oc1ccc(N(C)C)c(C)c1 | inactive
40 | CC(C(O)c1ccccc1)N(C)C/C=C/c1ccccc1 (stereo not given) | inactive
